# According to PubChem BioAssay AID504725 (Broad Institute, 2011):
# Measured potencies and affinities stand elsewhere. The source made the active and inactive calls. The rule behind the calls is not given here.
# Target: KSHV LANA C-terminal domain (residues 932-1162) binding to LBS DNA (UniProt O40947)
# Assay: inhibitors of C-LANA binding to LBS DNA, dose response, biochemical, fluorescence polarization, cherry-picked samples (AID 504725)
row,Structure (SMILES),outcome
1,O=C(O)/C=C/C(=O)Nc1ccc(Cc2ccc(NC(=O)/C=C/C(=O)O)cc2)cc1,inactive
2,O=C(CN(Cc1ccccc1F)C(=O)c1csnn1)NCc1ccc2c(c1)OCO2,inactive
3,NC(=S)COc1ccccc1,inactive
4,CSc1n[nH]c(=O)n1-c1cccc(Cl)c1,inactive
5,COC(=O)\C(C(C)=O)=C(/C=C/C=C/C=C/N(C)C)N(C)C,inactive
6,NC(=S)N/N=C/c1cn(CCC(=O)O)nc1-c1cccc(Br)c1,inactive
7,COc1ccc(N=C2SC(CC(=O)Nc3ccccc3)C(=O)N2Cc2ccco2)cc1 (stereo not drawn),inactive
8,CCNc1nc(NC(C)C)nc(NS(=O)(=O)c2ccc(N)cc2)n1,inactive
9,O=C1/C(=C/c2ccco2)SC(=S)N1c1cccnc1,inactive
10,CC(C)N(Cc1ccccc1)C(=O)Cn1c(=O)cnc2ccccc21,inactive
11,COc1ccc(C(=O)OCC(=O)NC2CC2)cc1S(=O)(=O)Nc1ccc(C)cc1,inactive
12,CCc1ccc(C2CC(c3cccc(Cl)c3)n3nc(N)nc3N2)cc1 (stereo not drawn),inactive
13,Cc1nn(Cc2c(F)c(F)c(F)c(F)c2F)c(C)c1NC(=O)c1ccnn1C,inactive
14,CCCN(CCC)C(=O)C1c2ccccc2Oc2ccccc21,inactive
15,CCOc1ccc(S(=O)(=O)N(C)c2ccc(OCC(=O)NC3=NCCS3)cc2)cc1,inactive
16,COc1ccc(-c2csc(NC(=O)CSc3nc(C)nc4sc(C(=O)O)c(C)c34)n2)cc1,inactive
17,CN(c1ccc(OCC(=O)OCC(=O)c2c(N)n(C)c(=O)n(C)c2=O)cc1)S(=O)(=O)c1ccc2ccccc2c1,inactive
18,Brc1c(CSc2nncc3ccccc23)nc2ccccn12,inactive
19,Cc1cc(C)n(CCC(=O)N/N=C/c2ccc(O)cc2O)n1,inactive

row,Structure (SMILES),outcome
1,Cc1ccc(S(=O)(=O)/N=C/c2ccc(N(C)C)cc2)cc1,inactive
2,O=c1[nH]nc(CSCc2ccccc2Cl)[nH]1,inactive
3,COc1ccc(CNC(=O)C2CCC(CNC(=O)[C@@H]3Cc4ccccc4CN3)CC2)cc1 (stereo partly drawn),inactive
4,CCOC(=O)CCCn1c(C)nc(=O)c(-c2ccccc2)c1C,inactive
5,O=C1c2ccccc2C(=O)C1c1ccccn1,inactive
6,CC(OC(=O)CCN1C(=O)C2CC=CCC2C1=O)C(=O)Nc1ccc(F)cc1 (stereo not drawn),inactive
7,Cn1c(Cl)c(C(=O)Nc2ccc(Cl)cc2)c2ccccc21,inactive
8,Brc1ccc(-c2noc(COc3ccc4c(c3)CCC4)n2)o1,inactive
9,COc1ccc(-c2n[nH]c(=S)n2-c2ccc(C)cc2)cc1,inactive
10,CCCCn1nc(CC(=O)O)c2ccccc2c1=O,inactive
11,CCn1c(CN2CCCCC2)nc2cc(S(=O)(=O)N3CCCCC3)ccc21,inactive
12,Nc1ccc(-c2nc3ccc(C(=O)O)cc3s2)cc1,inactive
13,O=C(O)c1cccc(-n2cccc2/C=C/[N+](=O)[O-])c1,inactive
14,COC(=O)Cn1c(=NC(=O)c2sc3ccccc3c2Cl)sc2cc(S(N)(=O)=O)ccc21,inactive
15,CCCc1cc(C(=O)Nc2ccc(C(=O)c3ccc(C)cc3)cc2)n(C)n1,inactive
16,CC(Sc1nc(-c2ccco2)nc2c1c(=O)n(C)c(=O)n2C)C(=O)O (stereo not drawn),inactive
17,Cc1ccc2cccc(OCC(=O)NCCC3=CCCCC3)c2n1,inactive
18,O=C(NC1CCCCC1)c1cc([N+](=O)[O-])ccc1N1CCOCC1,inactive
19,CCN(C(=O)COC(=O)c1ccc([N+](=O)[O-])o1)C1CCCCC1,inactive
